Measurements taken from PubChem BioAssay.
The source made the active and inactive calls. Unless noted, how the calls were made is not given here.

How the values were obtained:
[1] = compounds binding Alexa647 anti-His antibody – biochemical, small-molecule microarray, 635 nm fluorescence, artefact control for SMM control protein annotation, primary screen (AID 1128); details: higher = more signal;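 further: score merges feature fluorescence with signal-to-noise for each printed compound spot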
[2] = system: Human papillomavirus type 1a E7 protein (residues 1-88); test: HPV1a E7 small-molecule binders, primary screen, biochemical, small-molecule microarray, residues 1-88, 635 nm (AID 1129); details: small-molecule microarray binding, fluorescence 635 nm; higher = more signal
[3] = molecular target: Focal adhesion kinase 1 (Homo sapiens) (UniProt Q05397); test: PTK2 protein binding on printed compound slides – biochemical, small-molecule microarray, 635/667 nm fluorescence, BSA, DTT, primary screen (AID 1130); details: 635 nm fluorescence, higher = more signal;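 further: composite of spot emission at 667 nm and signal to noise over triplicate slides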
Chain of Focal adhesion kinase 1 (Homo sapiens) (Q05397 whole entry, looked up): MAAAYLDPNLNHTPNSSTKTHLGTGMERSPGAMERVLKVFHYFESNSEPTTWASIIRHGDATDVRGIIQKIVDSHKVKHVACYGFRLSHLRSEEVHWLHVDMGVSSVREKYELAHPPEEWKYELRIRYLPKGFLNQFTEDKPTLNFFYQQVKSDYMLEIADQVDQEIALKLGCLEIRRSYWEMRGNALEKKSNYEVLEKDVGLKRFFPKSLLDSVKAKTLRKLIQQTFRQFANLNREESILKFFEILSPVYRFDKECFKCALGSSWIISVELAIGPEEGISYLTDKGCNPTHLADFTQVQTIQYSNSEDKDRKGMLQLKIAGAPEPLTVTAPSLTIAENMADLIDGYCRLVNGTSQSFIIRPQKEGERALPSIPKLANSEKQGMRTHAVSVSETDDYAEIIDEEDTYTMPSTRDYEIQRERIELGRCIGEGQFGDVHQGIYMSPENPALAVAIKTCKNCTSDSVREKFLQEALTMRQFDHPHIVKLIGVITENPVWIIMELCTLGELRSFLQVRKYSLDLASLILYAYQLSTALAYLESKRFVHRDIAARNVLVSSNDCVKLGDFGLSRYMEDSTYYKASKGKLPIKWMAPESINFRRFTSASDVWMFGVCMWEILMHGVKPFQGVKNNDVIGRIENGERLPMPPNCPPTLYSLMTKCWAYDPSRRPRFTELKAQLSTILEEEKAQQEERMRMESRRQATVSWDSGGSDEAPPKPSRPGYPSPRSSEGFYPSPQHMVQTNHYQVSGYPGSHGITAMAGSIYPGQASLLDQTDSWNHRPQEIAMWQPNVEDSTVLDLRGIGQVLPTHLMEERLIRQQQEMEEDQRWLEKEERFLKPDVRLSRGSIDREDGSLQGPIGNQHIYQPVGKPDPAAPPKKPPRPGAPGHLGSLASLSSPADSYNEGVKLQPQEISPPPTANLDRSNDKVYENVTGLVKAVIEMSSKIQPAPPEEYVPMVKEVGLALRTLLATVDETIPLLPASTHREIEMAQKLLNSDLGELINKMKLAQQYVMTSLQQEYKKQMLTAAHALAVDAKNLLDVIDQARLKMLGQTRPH

[4] = system: Fibrinogen (Alexa647-labelled); test: Alexa647-fibrinogen binding to printed small molecules – biochemical, small-molecule microarray, 635/667 nm fluorescence, artefact control for SMM control-protein annotation, profiling panel (AID 1131); details: fibrinogen-A647 binding fluorescence, higher = more signal;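 further: z-score merges 667 nm fluorescence with per-spot signal-to-noise over triplicate slides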
[5] = molecular target: Follistatin (Homo sapiens) (UniProt P19883); test: FST protein binding to printed compounds – biochemical, small-molecule microarray, 635/667 nm fluorescence, primary screen (AID 1132); details: 635 nm fluorescence, higher = more signal
Chain of Follistatin (Homo sapiens) (P19883 whole entry, looked up): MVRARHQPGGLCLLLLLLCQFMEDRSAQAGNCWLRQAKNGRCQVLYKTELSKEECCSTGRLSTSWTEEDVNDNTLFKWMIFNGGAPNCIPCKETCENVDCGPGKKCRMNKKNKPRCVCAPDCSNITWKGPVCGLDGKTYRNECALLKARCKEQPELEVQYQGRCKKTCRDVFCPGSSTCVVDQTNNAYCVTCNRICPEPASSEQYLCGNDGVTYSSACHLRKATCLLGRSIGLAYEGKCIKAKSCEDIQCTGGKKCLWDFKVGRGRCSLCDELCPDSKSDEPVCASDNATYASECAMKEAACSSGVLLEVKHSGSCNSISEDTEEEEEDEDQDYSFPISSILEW

[6] = molecular target: Fibroblast growth factor 2 (Homo sapiens) (UniProt P09038); test: basic fibroblast growth factor binding to printed compounds – biochemical, small-molecule microarray, 635/667 nm fluorescence, primary screen (AID 1133); details: FGF2, fluorescence 635/667, higher = more signal
Chain of Fibroblast growth factor 2 (Homo sapiens) (P09038 whole entry, looked up): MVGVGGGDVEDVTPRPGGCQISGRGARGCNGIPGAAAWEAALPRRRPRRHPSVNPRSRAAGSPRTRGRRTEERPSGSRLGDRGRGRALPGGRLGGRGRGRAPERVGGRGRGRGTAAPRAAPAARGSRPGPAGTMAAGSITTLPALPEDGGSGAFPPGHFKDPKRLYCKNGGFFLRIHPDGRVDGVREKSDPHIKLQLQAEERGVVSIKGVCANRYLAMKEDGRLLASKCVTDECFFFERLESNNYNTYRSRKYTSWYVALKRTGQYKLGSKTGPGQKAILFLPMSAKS

[7] = JC-1 mitochondrial potential readout, lung cancer cells – cell-based, A549, JC-1 fluorescence, basal, 24 h, 100 nL, profiling panel (AID 1138); details: higher = more signal;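 further: A549 lung adenocarcinoma cells under basal conditions with no added stimulus; test concentration not given here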
Lefty1 = Lefty1 protein binding to printed compounds – biochemical, small-molecule microarray, 635/667 nm fluorescence, primary screen (AID 1139); details: fluorescence 635/667, higher = more signal
[8] = system: wheat germ agglutinin (Triticum aestivum), Alexa647-labelled; test: Alexa647-WGA lectin binding to printed small molecules – biochemical, small-molecule microarray, 635/667 nm fluorescence, artefact control for SMM control-protein annotation, profiling panel (AID 1140); details: WGA-A647 binding, 635 nm fluorescence, higher = more signal;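 further: score merges 667 nm feature emission with signal to noise over triplicate slides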
[9] = molecular target: Luciferin 4-monooxygenase (Photinus pyralis) (UniProt P08659); test: inhibition of purified Photinus pyralis luciferase – biochemical, luminescence, purified enzyme, 2006 set, primary screen (AID 1141); details: purified firefly luciferase, SteadyGlo luminescence, 30 min; higher = more signal, called active from +8 up or from −8 down;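 further: cell-free assay with purified firefly luciferase at 100 ng per well in PBS; test concentration not given here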
Chain of Luciferin 4-monooxygenase (Photinus pyralis) (P08659 whole entry, looked up): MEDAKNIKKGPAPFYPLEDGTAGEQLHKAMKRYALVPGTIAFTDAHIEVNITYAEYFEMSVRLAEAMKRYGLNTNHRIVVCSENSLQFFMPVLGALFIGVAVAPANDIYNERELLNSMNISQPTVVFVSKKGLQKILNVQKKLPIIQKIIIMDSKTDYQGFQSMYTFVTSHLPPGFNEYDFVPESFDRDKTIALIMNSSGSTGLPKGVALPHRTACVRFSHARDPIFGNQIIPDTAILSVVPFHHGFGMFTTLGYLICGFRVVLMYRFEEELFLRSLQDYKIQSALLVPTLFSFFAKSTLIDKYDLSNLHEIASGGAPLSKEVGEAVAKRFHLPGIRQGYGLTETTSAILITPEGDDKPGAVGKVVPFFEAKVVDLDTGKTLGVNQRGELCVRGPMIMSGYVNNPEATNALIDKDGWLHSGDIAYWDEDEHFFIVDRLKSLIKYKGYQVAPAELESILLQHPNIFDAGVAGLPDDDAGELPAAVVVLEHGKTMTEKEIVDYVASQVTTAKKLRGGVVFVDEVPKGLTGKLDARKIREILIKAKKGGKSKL

[10] = system: Wnt5a (protein binding on small-molecule microarray); test: small molecules binding Wnt5a protein – biophysical, small-molecule microarray, 635/667 nm fluorescence, primary screen (AID 1142); details: 635 nm fluorescence, higher = more signal;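 further: fluorescence read at 667 nm with signal to noise per printed feature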
[11] = ATP-based viability of Huh7 replicon cells – cell-based, CellTiter-Glo luminescence, basal, 48 h, cytotoxicity control for HCV replication inhibitor project, primary screen (AID 1143); details: higher = more signal, called active from +8 up or from −8 down;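 further: Huh7 hepatoma cells carrying a hepatitis C replication reporter with no stimulus; test concentration not given here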
[12] = Pseudomonas biofilm growth suppression – PAO1 strain, BacTiter-Glo luminescence, LB-PBS, primary screen (AID 1144); details: P. aeruginosa PAO1 biofilm, 12 h, higher = more signal
[13] = basal CRE-LacZ reporter activity in PC12 – cell-based, unstimulated, primary screen (AID 1145); details: no forskolin, luminescence, 4.5 h, higher = more signal, called active from +8 up or from −8 down
[14] = forskolin-driven CRE-LacZ activity in PC12 – cell-based, CRE-LacZ reporter, forskolin-stimulated, primary screen (AID 1146); details: luminescence, 4.5 h, higher = more signal, called active from +8 up or from −8 down;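 further: PC12 cells with 6xCRE LacZ reporter stimulated by forskolin 10 µM; beta-galactosidase reporter signal reflecting CREB driven transcription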
[15] = molecular target: Streptavidin (Streptomyces avidinii) (UniProt P22629); test: compounds binding control protein streptavidin – biophysical, small-molecule microarray, 635/667 nm fluorescence, artefact control for SMM compound annotation, primary screen (AID 1147); details: higher = more signal;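 further: signal reflects streptavidin binding to arrayed compounds as a control protein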
Chain of Streptavidin (Streptomyces avidinii) (P22629 whole entry, looked up): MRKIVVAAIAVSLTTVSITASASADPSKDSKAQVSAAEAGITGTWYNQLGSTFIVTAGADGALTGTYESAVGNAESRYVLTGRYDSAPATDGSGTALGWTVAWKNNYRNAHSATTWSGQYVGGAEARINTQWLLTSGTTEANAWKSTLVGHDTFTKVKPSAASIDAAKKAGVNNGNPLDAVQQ

[16] = probe aInhba binding on compound microarray – biochemical, small-molecule microarray, 635/667 nm fluorescence, primary screen (AID 1148); details: higher = more signal;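 further: score merges 667nm spot fluorescence with signal-to-noise for antibody binding to printed compounds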
Torsin-1A (Homo sapiens) [17] = molecular target: Torsin-1A (Homo sapiens) (UniProt O14656); test: TOR1A wild-type binding on microarray – cell lysate, small-molecule microarray, lysate, 635/667 nm, primary screen (AID 1149); details: COS7 hTOR1A-WT lysate, 635 nm fluorescence, higher = more signal
Chain of Torsin-1A (Homo sapiens) (O14656 whole entry, looked up): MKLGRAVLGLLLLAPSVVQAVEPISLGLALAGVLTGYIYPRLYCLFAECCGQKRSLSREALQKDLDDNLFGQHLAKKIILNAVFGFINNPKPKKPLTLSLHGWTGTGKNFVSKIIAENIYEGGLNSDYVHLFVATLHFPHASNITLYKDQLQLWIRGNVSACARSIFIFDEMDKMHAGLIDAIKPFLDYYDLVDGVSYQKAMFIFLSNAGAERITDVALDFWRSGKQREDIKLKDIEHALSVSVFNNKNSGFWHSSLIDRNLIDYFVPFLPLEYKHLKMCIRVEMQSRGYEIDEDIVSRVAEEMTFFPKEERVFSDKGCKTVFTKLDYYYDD

Torsin-1A (Homo sapiens) [18] = molecular target: Torsin-1A (Homo sapiens) (UniProt O14656); test: torsin A mutant lysate binding on microarrays – cell lysate, small-molecule microarray, COS7 lysate, 635/667 nm fluorescence, primary screen (AID 1150); details: COS7 hTOR1A mutant lysate, 635 nm fluorescence, higher = more signal;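 further: score pools 667 nm emission and signal to noise measuring lysate protein binding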
[19] = system: Sonic hedgehog protein (Shh); test: Sonic hedgehog microarray binding compounds – biochemical, small-molecule microarray, 635/667 nm fluorescence, primary screen (AID 1151); details: 635 nm fluorescence, higher = more signal;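 further: Shh protein binding to compounds spotted on small-molecule microarray slides; score combines spot fluorescence intensity with signal-to-noise across triplicate slides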

Row | Compound | composite z-score [1] | composite z-score [2] | composite z-score [3] | composite z-score [4] | composite z-score [5] | composite z-score [6] | z-score [7] | composite z-score (Lefty1) | composite z-score [8] | z-score [9] | composite z-score [10] | z-score [11] | z-score [12] | z-score [13] | z-score [14] | composite z-score [15] | composite z-score [16] | composite z-score (Torsin-1A (Homo sapiens) [17]) | composite z-score (Torsin-1A (Homo sapiens) [18]) | composite z-score [19]
1 | CCCC[C@H]1OB(O)C[C@H]2C1=C(COc1ccccc1)C[C@H]1C(=O)N(Cc3ccccc3)C(=O)[C@H]12 | 0.755 | 0.692 | 0.314 | 0.817 | 0.512 | 0.291 | 0.742 | 0.872 | 0.571 | 0.258 (inactive) | -0.0155 | -1.72 (inactive) | -0.375 (inactive) | 1.13 (inactive) | -0.208 (inactive) | 1.49 | -0.0136 | -0.518 | 0.106 | 1.76
2 | CCN(CC)c1ccc(N2CC=CC34O[C@@H]5/C=C\CCCOC(=O)C5[C@H]3C(=O)N(CCCO)[C@@H]4C2=O)cc1 (stereo not given in full) | 1.54 | -0.231 | -0.426 | -0.928 | -1.05 | -0.942 | 0.614 | -0.5 | -0.137 | -0.826 (inactive) | -0.674 | 0.273 (inactive) | 2.24 (inactive) | -0.212 (inactive) | -0.473 (inactive) | -1.12 | -0.157 | -1.94 | -1.45 | -0.18
3 | COCCOC(=O)N1C(=O)[C@@]2(c3ccccc31)[C@H](C(=O)N1CCCCCCC1)[C@H]1C(=O)O[C@H](c3ccccc3)[C@H](c3ccccc3)N1[C@@H]2c1ccccc1OCCO | 2.04 | 1.27 | 1.26 | 0.802 | 1.47 | 0.662 | -0.647 | 1.47 | 1.53 | 0.131 (inactive) | 1.09 | -2.56 (inactive) | -0.699 (inactive) | 0.0384 (inactive) | 0.207 (inactive) | 2.79 | 1.76 | 1.27 | 1.76 | 1.3
4 | CN1C(=O)C2C=CC(C(O)c3ccccc3)N(NC(=O)OC(C)(C)C)C2C1=O (stereo not given) | 0.884 | 1.12 | 0.164 | 0.513 | -0.0714 | -0.27 | -0.165 | -0.525 | 1.05 | 0.22 (inactive) | 0.126 | 0.413 (inactive) | 0.316 (inactive) | 0.443 (inactive) | 0.955 (inactive) | 0.134 | -0.128 | -0.365 | 0.0838 | -0.582
5 | C=CC[C@]1(C(=O)O)N=C(c2ccc(OCCCO)cc2)O[C@H]1c1ccccc1CN=[N+]=[N-] | 0.518 | -0.583 | 0.174 | -0.276 | 0.349 | -0.39 | 0.00796 | -0.316 | 0.184 | -0.893 (inactive) | 0.0194 | 0.101 (inactive) | 0.874 (inactive) | 0.274 (inactive) | -0.0119 (inactive) | -0.0336 | -0.108 | 0.0499 | 0.416 | -0.0799
6 | C=C[C@H](OC)[C@@H](OC(=O)Nc1ccc(SC)cc1)c1ccc(OCCO)cc1 | 3.12 | 1.22 | 0.39 | -0.332 | 0.236 | 0.453 | -1.56 | -0.444 | 0.833 | -1.94 (inactive) | 0.712 | -1.24 (inactive) | -1.2 (inactive) | 1.55 (inactive) | -0.648 (inactive) | -0.414 | -0.123 | 0.212 | 0.792 | 0.255
7 | CO[C@H]1O[C@H](CO)[C@@H](OC(=O)Nc2ccc(C(F)(F)F)cc2)[C@H](OC(=O)Nc2ccccc2)[C@@H]1OC(=O)Nc1ccccc1 | 0.817 | 1.18 | 0.132 | 0.944 | 1.21 | 0.21 | -0.191 | 0.41 | 0.58 | -0.72 (inactive) | 0.534 | -3.7 (inactive) | 0.724 (inactive) | 0.904 (inactive) | -1.01 (inactive) | 1.08 | -0.0538 | 0.146 | -0.0359 | 0.934
8 | CC1CC/C=C\[C@H]2OC34C=CCN(Cn5nnc6ccccc65)C(=O)[C@H]3N(CCCO)C(=O)[C@@H]4C2C(=O)O1 (stereo not given in full) | 0.239 | -0.326 | -0.47 | -1.15 | -0.693 | -1.03 | -0.198 | -0.146 | -1.09 | 0.885 (inactive) | -0.595 | -0.382 (inactive) | -0.281 (inactive) | -0.212 (inactive) | -0.759 (inactive) | -0.958 | -0.157 | -1.89 | -1.33 | 0.0837
9 | COCC1=C([C@H](O)CCc2ccccc2)[C@H](CO)[C@@H]2C(=O)N(Cc3ccccc3)C(=O)[C@@H]2C1 | -0.219 | -0.0814 | 0.0916 | 0.292 | 0.444 | 0.0451 | 0.68 | 0.448 | 0.131 | 0.24 (inactive) | 0.0713 | -0.979 (inactive) | -0.771 (inactive) | 0.586 (inactive) | -0.0417 (inactive) | -0.0218 | -0.0759 | -0.305 | 0.767 | 1.03
10 | COCCOC(=O)N1C(=O)[C@@]2(c3cc(C#Cc4ccc(OC)cc4)ccc31)[C@H](c1ccc(OCCO)cc1)N1[C@H](c3ccccc3)[C@H](c3ccccc3)OC(=O)[C@H]1[C@@H]2C(=O)N1CCc2cc(OC)c(OC)cc2C1 | 0.512 | 1.08 | 0.272 | -0.122 | 1.25 | 1.24 | -1.35 | 1.13 | -0.12 | -0.584 (inactive) | 0.377 | -2.85 (inactive) | -1.61 (inactive) | -1.15 (inactive) | -1.33 (inactive) | 0.482 | -0.0736 | 0.37 | 0.454 | 1.85
